Test results as given in the supplement of paper PMC7411054.

What was measured:
Details in all cases: treatment time: 24 h
A549-ACTB-RAB5A [1] = experiment: lowest phenotypically active concentration; higher = less potent
Outline: (§1)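 Each of fifteen gene-edited A549, HepG2 and WPMY1 reporter lines, marked with BFP for segmentation and GFP and RFP/FusionRed, was treated in four wells at 0.3, 1, 3 or 9 µM for 24 h prior to live imaging. Normalisation of per-well live-cell features used solvent control wells. Deviation needed ≥3 of 4 wells beyond the 95th percentile of control Euclidean distances, and reproducibility needed a median replicate Pearson correlation above the 95th percentile of non-replicates. Both were required for phenotypic activity.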

A549-TUBA1B-RELA [2] = experiment: as above
Outline: as §1

A549-ACTB-RAB5A [3] = experiment: phenotypically active (imaging signature differs from DMSO and reproducible) at any of 0.3-9 uM (binary (1 = active, 0 = inactive)); higher = active
Outline: as §1

A549-CANX-COX4 = experiment: as above
Outline: as §1

A549-GM130-SQSTM1 [4] = experiment: as above
Outline: as §1

A549-TP53BP1-CLTA = experiment: as above
Outline: as §1

A549-TUBA1B-RELA [5] = experiment: as above
Outline: as §1

HepG2-ACTB-RAB5A [6] = experiment: as above
Outline: as §1

HepG2-CANX-COX4 = experiment: as above
Outline: as §1

HepG2-GM130-SQSTM1 = experiment: as above
Outline: as §1

HepG2-TP53BP1-CLTA = experiment: as above
Outline: as §1

HepG2-TUBA1B-RELA = experiment: as above
Outline: as §1

WPMY1-ACTB-RAB5A = experiment: as above
Outline: as §1

WPMY1-CANX-COX4 = experiment: as above
Outline: as §1

WPMY1-GM130-SQSTM1 [7] = experiment: as above
Outline: as §1

WPMY1-TP53BP1-CLTA = experiment: as above
Outline: as §1

WPMY1-TUBA1B-RELA = experiment: as above
Outline: as §1

A549-GM130-SQSTM1 [8] = experiment: lowest phenotypically active concentration; higher = less potent
Outline: as §1

HepG2-ACTB-RAB5A [9] = experiment: as above
Outline: as §1

WPMY1-GM130-SQSTM1 [10] = experiment: as above
Outline: as §1

SMILES | lowest phenotypically active concentration (A549-ACTB-RAB5A [1]) | lowest phenotypically active concentration (A549-TUBA1B-RELA [2]) | phenotypically active (A549-ACTB-RAB5A [3]) | phenotypically active (A549-CANX-COX4) | phenotypically active (A549-GM130-SQSTM1 [4]) | phenotypically active (A549-TP53BP1-CLTA) | phenotypically active (A549-TUBA1B-RELA [5]) | phenotypically active (HepG2-ACTB-RAB5A [6]) | phenotypically active (HepG2-CANX-COX4) | phenotypically active (HepG2-GM130-SQSTM1) | phenotypically active (HepG2-TP53BP1-CLTA) | phenotypically active (HepG2-TUBA1B-RELA) | phenotypically active (WPMY1-ACTB-RAB5A) | phenotypically active (WPMY1-CANX-COX4) | phenotypically active (WPMY1-GM130-SQSTM1 [7]) | phenotypically active (WPMY1-TP53BP1-CLTA) | phenotypically active (WPMY1-TUBA1B-RELA) | lowest phenotypically active concentration (A549-GM130-SQSTM1 [8]) | lowest phenotypically active concentration (HepG2-ACTB-RAB5A [9]) | lowest phenotypically active concentration (WPMY1-GM130-SQSTM1 [10])
O=c1c(-c2ccc(O)cc2)coc2cc(O[C@@H]3O[C@H](CO)[C@@H](O)[C@H](O)[C@H]3O)cc(O)c12 [Genistin] | 9 µM | 9 µM | 1 (active) | 1 (active) | 0 (inactive) | 1 (active) | 1 (active) | 0 (inactive) | 0 (inactive) | 0 (inactive) | 0 (inactive) | 0 (inactive) | 1 (active) | 1 (active) | 0 (inactive) | 1 (active) | 0 (inactive) | – | – | –
CC(C)n1c(/C=C/[C@@H](O)C[C@@H](O)CC(=O)O)c(-c2ccc(F)cc2)c2ccccc21 [fluvastatin] | 1 µM | – | 1 (active) | 1 (active) | 1 (active) | 1 (active) | 0 (inactive) | 1 (active) | 1 (active) | 1 (active) | 1 (active) | 1 (active) | 1 (active) | 1 (active) | 1 (active) | 1 (active) | 1 (active) | 9 µM | 1 µM | 1 µM
C=C1CC[C@@H]2[C@](C)(CO)[C@H](O)CC[C@@]2(C)[C@@H]1C/C=C1/C(=O)OC[C@H]1O [Andrographolide] | 9 µM | 9 µM | 1 (active) | 1 (active) | 1 (active) | 0 (inactive) | 1 (active) | 1 (active) | 1 (active) | 1 (active) | 1 (active) | 1 (active) | 0 (inactive) | 0 (inactive) | 1 (active) | 0 (inactive) | 1 (active) | 3 µM | 3 µM | 9 µM
O[C@H](CNC[C@H](O)[C@@H]1CCc2cc(F)ccc2O1)[C@@H]1CCc2cc(F)ccc2O1 [nebivolol] | 3 µM | 3 µM | 1 (active) | 0 (inactive) | 1 (active) | 0 (inactive) | 1 (active) | 1 (active) | 0 (inactive) | 0 (inactive) | 1 (active) | 1 (active) | 1 (active) | 1 (active) | 1 (active) | 1 (active) | 1 (active) | 3 µM | 3 µM | 9 µM
c1ccc(CN(CC2=NCCN2)c2ccccc2)cc1 [antazoline] | 3 µM | 9 µM | 1 (active) | 0 (inactive) | 1 (active) | 0 (inactive) | 1 (active) | 0 (inactive) | 0 (inactive) | 0 (inactive) | 0 (inactive) | 0 (inactive) | 0 (inactive) | 0 (inactive) | 0 (inactive) | 0 (inactive) | 0 (inactive) | 9 µM | – | –
N#Cc1cccc(-c2c[nH]c3ncnc(N4CCOCC4)c23)c1 | 9 µM | 9 µM | 1 (active) | 0 (inactive) | 1 (active) | 0 (inactive) | 1 (active) | 1 (active) | 1 (active) | 1 (active) | 1 (active) | 1 (active) | 1 (active) | 1 (active) | 0 (inactive) | 1 (active) | 0 (inactive) | 9 µM | 3 µM | –
O=C(Nc1nc2cc(C(F)(F)F)cc(NC3CC3)n2n1)c1cccnc1 | 3 µM | 9 µM | 1 (active) | 0 (inactive) | 1 (active) | 0 (inactive) | 1 (active) | 0 (inactive) | 1 (active) | 0 (inactive) | 1 (active) | 1 (active) | 1 (active) | 1 (active) | 0 (inactive) | 1 (active) | 0 (inactive) | 3 µM | – | –
O=C(CCCN1CCC(O)(c2ccc(Cl)cc2)CC1)c1ccc(F)cc1 [haloperidol] | 3 µM | 9 µM | 1 (active) | 0 (inactive) | 1 (active) | 0 (inactive) | 1 (active) | 1 (active) | 0 (inactive) | 1 (active) | 1 (active) | 1 (active) | 0 (inactive) | 0 (inactive) | 1 (active) | 0 (inactive) | 0 (inactive) | 9 µM | 9 µM | 9 µM
CN1CCC(CN2c3ccccc3Sc3ccccc32)C1 (centres undefined) [methdilazine] | 9 µM | 3 µM | 1 (active) | 0 (inactive) | 1 (active) | 0 (inactive) | 1 (active) | 1 (active) | 0 (inactive) | 1 (active) | 1 (active) | 1 (active) | 1 (active) | 1 (active) | 1 (active) | 1 (active) | 1 (active) | 3 µM | 9 µM | 3 µM
CC(CN1c2ccccc2Sc2ccccc21)N(C)C (centres undefined) [promethazine] | 9 µM | 9 µM | 1 (active) | 0 (inactive) | 1 (active) | 0 (inactive) | 1 (active) | 1 (active) | 0 (inactive) | 1 (active) | 1 (active) | 1 (active) | 1 (active) | 0 (inactive) | 1 (active) | 1 (active) | 1 (active) | 9 µM | 9 µM | 9 µM
CC(=O)O[C@@H]1C[C@H]2C(C)(C)C(=O)C=C[C@]2(C)[C@H]2CC[C@@]3(C)[C@H](c4ccoc4)OC(=O)[C@H]4O[C@]43[C@@]21C [gedunin] | 3 µM | 9 µM | 1 (active) | 0 (inactive) | 1 (active) | 0 (inactive) | 1 (active) | 0 (inactive) | 1 (active) | 1 (active) | 1 (active) | 1 (active) | 1 (active) | 1 (active) | 1 (active) | 0 (inactive) | 0 (inactive) | 9 µM | – | 9 µM
COc1ccc(Cl)cc1NC(=O)Nc1cc(C)nc2ccccc12 | 3 µM | 3 µM | 1 (active) | 0 (inactive) | 1 (active) | 0 (inactive) | 1 (active) | 1 (active) | 1 (active) | 1 (active) | 1 (active) | 1 (active) | 0 (inactive) | 0 (inactive) | 0 (inactive) | 0 (inactive) | 0 (inactive) | 3 µM | 3 µM | –
CN(C)CCCN1c2ccccc2CCc2ccc(Cl)cc21 [clomipramine] | 3 µM | 9 µM | 1 (active) | 0 (inactive) | 1 (active) | 0 (inactive) | 1 (active) | 1 (active) | 0 (inactive) | 0 (inactive) | 1 (active) | 1 (active) | 1 (active) | 1 (active) | 1 (active) | 1 (active) | 1 (active) | 9 µM | 9 µM | 9 µM
CNCCCC12CCC(c3ccccc31)c1ccccc12 [maprotiline] | 3 µM | 3 µM | 1 (active) | 0 (inactive) | 1 (active) | 0 (inactive) | 1 (active) | 1 (active) | 0 (inactive) | 1 (active) | 1 (active) | 1 (active) | 1 (active) | 1 (active) | 1 (active) | 1 (active) | 1 (active) | 3 µM | 9 µM | 9 µM
COc1cc(C(C)=O)ccc1OCCCN1CCC(c2noc3cc(F)ccc23)CC1 [iloperidone] | 3 µM | 3 µM | 1 (active) | 0 (inactive) | 1 (active) | 0 (inactive) | 1 (active) | 0 (inactive) | 0 (inactive) | 0 (inactive) | 0 (inactive) | 0 (inactive) | 0 (inactive) | 0 (inactive) | 0 (inactive) | 0 (inactive) | 0 (inactive) | 9 µM | – | –
Cc1cc2nc(NCCCO)n(CC(=O)c3cc(C(C)(C)C)c(O)c(C(C)(C)C)c3)c2cc1C | 3 µM | 9 µM | 1 (active) | 0 (inactive) | 1 (active) | 0 (inactive) | 1 (active) | 1 (active) | 0 (inactive) | 0 (inactive) | 0 (inactive) | 1 (active) | 0 (inactive) | 0 (inactive) | 0 (inactive) | 0 (inactive) | 0 (inactive) | 3 µM | 9 µM | –
CC(=O)Nc1ccc(NC(=S)NC(=O)c2ccc(C(C)(C)C)cc2)cc1 [Tenovin-1] | 1 µM | 1 µM | 1 (active) | 0 (inactive) | 1 (active) | 0 (inactive) | 1 (active) | 0 (inactive) | 1 (active) | 0 (inactive) | 1 (active) | 1 (active) | 1 (active) | 1 (active) | 1 (active) | 1 (active) | 1 (active) | 1 µM | – | 1 µM
Cc1c(O)cccc1C(=O)N[C@@H](CSc1ccccc1)[C@H](O)CN1C[C@H]2CCCC[C@H]2C[C@H]1C(=O)NC(C)(C)C [nelfinavir] | 9 µM | 9 µM | 1 (active) | 0 (inactive) | 1 (active) | 0 (inactive) | 1 (active) | 1 (active) | 1 (active) | 1 (active) | 0 (inactive) | 1 (active) | 1 (active) | 1 (active) | 1 (active) | 0 (inactive) | 1 (active) | 9 µM | 9 µM | 3 µM
O=c1cc(N2CCOCC2)oc2c(-c3cccc4c3sc3ccccc34)cccc12 | 1 µM | 3 µM | 1 (active) | 0 (inactive) | 1 (active) | 0 (inactive) | 1 (active) | 1 (active) | 1 (active) | 1 (active) | 1 (active) | 1 (active) | 1 (active) | 1 (active) | 1 (active) | 1 (active) | 1 (active) | 1 µM | 1 µM | 3 µM
CNCCCN1c2ccccc2CCc2ccccc21 [desipramine] | 9 µM | 9 µM | 1 (active) | 0 (inactive) | 1 (active) | 0 (inactive) | 1 (active) | 1 (active) | 0 (inactive) | 0 (inactive) | 0 (inactive) | 1 (active) | 1 (active) | 0 (inactive) | 1 (active) | 0 (inactive) | 1 (active) | 3 µM | 9 µM | 9 µM
CC(CN(C)C)CN1c2ccccc2CCc2ccccc21 (centres undefined) [trimipramine] | 9 µM | 9 µM | 1 (active) | 0 (inactive) | 1 (active) | 0 (inactive) | 1 (active) | 1 (active) | 0 (inactive) | 0 (inactive) | 0 (inactive) | 1 (active) | 1 (active) | 1 (active) | 1 (active) | 0 (inactive) | 0 (inactive) | 9 µM | 9 µM | 9 µM
CN1CCN(c2ccc(-c3cccc(CN4CCOCC4)c3)cc2NC(=O)c2c[nH]c(=O)cc2C(F)(F)F)CC1 | 9 µM | 9 µM | 1 (active) | 0 (inactive) | 1 (active) | 0 (inactive) | 1 (active) | 0 (inactive) | 0 (inactive) | 1 (active) | 1 (active) | 1 (active) | 0 (inactive) | 1 (active) | 1 (active) | 1 (active) | 1 (active) | 9 µM | – | 9 µM
